Screening results deposited in PubChem BioAssay by National Center for Advancing Translational Sciences (NCATS).
ALDH1A1 block: inhibitors of human aldehyde dehydrogenase 1A1; Purified ALDH1A1, NADH fluorescence, propionaldehyde substrate; Potency, µM (series often up to 75.3 µM), inactives show at the highest dose activity, negative = inhibition, hits mostly inhibitors; 220,000 tested, 7.3% active; AID 1030;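 also: potency is read from the fitted curve at half-maximal effect; plate controls were no enzyme wells and a reference inhibitor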
JMJD2E inh: inhibitors of human JMJD2E histone demethylase | B2RXH2 | JMJD2E catalytic domain, FDH-coupled NADH fluorescence (FDH is formaldehyde dehydrogenase) | Potency, µM (highest dose often 57.1 µM), for the others: at the highest dose activity change, negative = inhibition, actives largely listed as inhibitors | 230,000 tested, 1.6% active | AID 2147;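 also: potency is read from the fitted curve at half-maximal effect; 0% = wells with enzyme and -100% = buffer wells without enzyme; nearly all actives have a fitted effect of over 50% in size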
PNC assembly inh: inhibitors of perinucleolar compartment assembly; PC3M PTB-GFP, PNC prevalence imaging, 16 h; active compounds read low; activity change (PNC), negative = inhibition, % at 10 µM; AID 2417; 140,000 tested, 3.1% active;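 active = readout at or below -70, meaning at least 70% loss of cells showing the perinucleolar compartment, a nuclear body marking cancer cells; inconclusive = readout between -30 and a set limit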;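 also: plate controls were DMSO wells for no effect and camptothecin positive control wells for full effect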
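Compounds are pinned in duplicate onto adhered PC3M cells stably expressing GFP-tagged PTB and incubated 16 h at 37 C. Cells are then fixed, nuclei stained with Hoechst, and PNC-positive cells counted.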
HPGD inh: blocks human HPGD enzyme activity. Potency, µM, inactives show at the top dose activity change, negative = inhibition, usual class: inhibitors. P15428. AID 894. purified HPGD, NADH fluorescence kinetic, PGE2 substrate. 150,000 tested, 4.3% active; also: potency is read from the fitted curve at half-maximal effect
Target sequence (P15428 whole entry, looked up): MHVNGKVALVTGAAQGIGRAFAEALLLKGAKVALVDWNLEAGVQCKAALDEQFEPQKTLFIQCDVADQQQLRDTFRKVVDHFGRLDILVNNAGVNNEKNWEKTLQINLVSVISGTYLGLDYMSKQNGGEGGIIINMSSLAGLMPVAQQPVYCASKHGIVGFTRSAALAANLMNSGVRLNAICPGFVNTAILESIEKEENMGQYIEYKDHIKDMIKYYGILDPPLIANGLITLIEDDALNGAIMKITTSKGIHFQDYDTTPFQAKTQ
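NADH formation kinetics: reaction with 30 uM PGE2 and 1 mM NAD+ (final), 20 nM enzyme, Tris-HCl pH 8 with Tween 20, after 15 min compound preincubation at room temperature. Fluorescence change, last versus first of five reads.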
Numbers without * were called inactive; ? = inconclusive; . = no result given; ! = a repeat was not active; [ ] = another dose, or the depositor's remark. Shown are actives, neighbours in structure and some others; about 11% of the full set was active somewhere. Unless noted, calls follow the shape of the dose curve; as a rule, active = well fitted inhibition curve with a large enough effect (not every such curve was filed as active); inconclusive = small, poorly fitted or top-dose-only effect, or another doubt; inactive = no such curve, though single readings can be large or run the other way. Unless noted, % is scaled to controls: 0 for no effect and ±100 for the full control effect.

SMILES	ALDH1A1 block	JMJD2E inh	PNC assembly inh	HPGD inh
O=C(COc1ccccc1Cl)N1CCN(c2ccc([N+](=O)[O-])c(N3CCOCC3)c2)CC1	11.2µM*	-8.3%	?	-16.7%
COc1ccc(C(=O)/C=C/c2cc(OC)c(O)c(OC)c2)c(F)c1	?	0.8%	4.2	14.1µM*
Cn1c(=O)c2c(nc(CN3CCC(C(N)=O)CC3)n2Cc2ccccc2Cl)n(C)c1=O	12.6µM*	-2.8%	?	-0.3%
Cc1ccc(NC(N)=S)cc1	-3.5%	-0.9%	11.3	-7.1%
Cc1cnn(-c2cc(N/N=C/c3ccccc3Cl)ncn2)c1	-6.8%	3.5%	-27.1	-18.6%
CS(=O)(=O)N1CCC2(CCN(C(=O)Nc3cccc(F)c3)CC2)CC1	40.1%	.	.	0.2%
Cn1c(=O)[nH]c(=O)c2c1nc(SCC(=O)O)n2CCc1ccccc1	6.31µM*	-6.5%	?	12.6µM*
S=C(c1ccc(-c2cc(Cl)ccc2Cl)o1)N1CCCCC1	2.8%	4.4%	?	7.94µM*
COc1ccc(C(=O)NC(=S)Nc2ccc([N+](=O)[O-])cc2C)cc1OC	14.1µM*	-7.6%	33.3	-11.9%
CCCc1cc(=O)n2[nH]c(-c3ccccc3)cc2n1	?	?	-100.0*	?
C/C(=N\NS(=O)(=O)c1ccc(C)c([N+](=O)[O-])c1)c1cccs1	31.6µM*	-5.6%	.	.
CCC[C@@H]1C[C@@]1(CCC)C(NC(=O)c1ccco1)c1ccc(Cl)cc1 (stereo not given in full)	0.2%	-5.7%	.	-14.0%
CC(C)(CO)NC(=S)NCc1ccco1	?	-18.7%	.	.
Cc1ccc(SCc2[nH]nc3c2C(c2ccco2)C(C#N)=C(N)O3)cc1 (stereo not given)	-53.8%	?	5.6	?
NC(=O)C1CCN(C(=O)CN2CCCc3ccccc32)CC1	20µM*	?	-2.1	?
Cc1noc(NC(=O)c2ccccc2)c1C#N	10µM*	7.2%	-17.9	-26.8%
CCCCCCC1CC(=O)NC(=S)N1 (stereo not given)	3.98µM*	-3.5%	.	.
COc1cccc(NS(=O)(=O)c2ccc(S(=O)(=O)N3CCOCC3)cc2)c1	-11.3%	-0.6%	?	-5.4%
O=S(=O)(Nc1nc2ccccc2nc1Nc1ccc2c(c1)OCO2)c1ccc(F)cc1	-2.7%	8.9%	-83.6*	.
CCOC(=O)C1(CCc2ccccc2)CCN(C(=O)CCc2cnccn2)CC1	?	-21.4%	.	.
CCn1c(SCC(=O)Nc2ccc3c(c2)OCO3)nc2c1c(=O)n(C)c(=O)n2C	17.1%	-0.5%	?	-3.1%
O=C(O)c1cccc(NC(=S)NC(NC(=O)c2cccc([N+](=O)[O-])c2)C(Cl)(Cl)Cl)c1 (stereo not given)	.	2.3%	.	.
O=C(CCc1nc2ccccc2[nH]1)Nc1ccc2c(c1)OCO2	10µM*	-8.3%	39.7	-12.6%
CCOc1cc2c(cc1OCC)C(c1ccccc1OC)OC(=O)C2 (stereo not given)	11.2µM*	?	35.5	-9.2%
CCC(=O)N(NC1=NS(=O)(=O)c2ccccc21)S(=O)(=O)c1ccc(C)cc1	2.9%	2.8%	.	.
SMILES	ALDH1A1 block	JMJD2E inh	PNC assembly inh	HPGD inh
COc1ccc(Br)cc1CN(C)C(C)C(=O)Nc1cccc(C(C)=O)c1 (stereo not given)	10µM*	-9.7%	.	.
CCN(CC)S(=O)(=O)c1ccc(NC(=S)NC(=O)C(C)C)cc1	28.2µM*	-22.9%	0.3	-15.6%
Cc1ccc(CNC(=O)c2cc3c(s2)CN(Cc2ccccc2)C3)cc1	0.9%	?	.	.
C=CCOc1nc2c(c(=O)n(C)c(=O)n2C)n1Cc1ccccc1	.	10.8%	.	.
CCN(CC)S(=O)(=O)c1ccc(C(=O)N2CCc3ccccc32)cc1	5.01µM*	5.5%	.	.
COCCn1c(=O)c(CCc2ccccc2)nc2cnc(Oc3cccc(Cl)c3)nc21	14.1µM*	.	.	-9.2%
CC1(C)Cc2c(sc(NC(=S)NC(=O)c3ccccc3)c2C(=O)O)CO1	22.4µM*	-9.4%	.	.
CCc1nn(CCCC(=O)N2CCc3ccccc3C2)c(=O)c2cc3occc3n12	?	?	60.4	31.6µM*
COC(=O)C1OC(=O)C2OC23[C@]2(C)C(OC(C)=O)CC4C(C)(C)C(=O)CC[C@]4(C)C2CC[C@@]13C (stereo not given in full)	-2.5%	9.4%	.	-7.4%
NC(=O)c1ccc(C(F)(F)F)n(Cc2cccc(Cl)c2)c1=O	-7.7%	2.5%	-11.9	-18.3%
CCN1CCN(c2cc(C)nc(-c3ccccc3O)n2)CC1	.	-0.6%	.	.
CCOC(=O)C1(CCc2ccccc2)CCN(C(=O)C(C)n2cncn2)CC1 (stereo not given)	?	-1.9%	.	.
